Assay [1] can be described thus: E. coli DRC41 culture turbidity changes, primary screen, E. coli filamentation inducer project, strain DRC41, OD650, 48 h (AID 1152).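 Also: E. coli MC1000 strain DRC41 lacking acrAB efflux pump and sulA.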 The settings on record: E. coli DRC41 (acrAB sulA), higher = more signal, called active from +8 up or from −8 down.
Assay [2] is described as follows: small-molecule binders of probe aLefty1, primary screen, biochemical, small-molecule microarray, 635/667 nm fluorescence (AID 1153).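 Also: score merges spot fluorescence with signal-to-noise ratio from the scanned slide images.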 The settings on record: higher = more signal.
The nature of assay [3]: PSAC antagonists in infected red cells, primary screen, cell-based, P. falciparum Indochina, OD700, 1 h (AID 1154). The settings on record: P. falciparum Indochina infected RBC osmotic lysis, higher = more signal, called active from +8 up or from −8 down.
Assay [4] is described as follows: PSAC antagonists in infected red cells, primary screen, cell-based, P. falciparum Indochina, OD700, 2 h (AID 1155).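 Also: lysis reports solute entry through the parasite surface anion channel PSAC; channel blockers reduce lysis of infected cells.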 The settings on record: P. falciparum Indochina infected erythrocytes, osmotic lysis OD700; higher = more signal, called active from +8 up or from −8 down.
A short description of assay [5]: osmotic lysis modulators in infected erythrocytes, primary screen, PSAC antagonist project, cell-based, P. falciparum Indochina, OD700, 3 h (AID 1156). The following applies: higher = more signal, called active from +8 up or from −8 down.
Assay [6] can be described thus: PSAC antagonists in infected red cells, primary screen, cell-based, P. falciparum Indochina, OD700, 18 h (AID 1157). The following applies: P. falciparum Indochina infected erythrocytes, osmotic lysis OD700, 18 h; higher = more signal, called active from +8 up or from −8 down.
Assay [7] can be described thus: modulators of S6 phosphorylation in cells, primary screen, cell-based, A549, cytoblot, luminescence, serum-stimulated (AID 1158).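 Also: serum-stimulated A549 lung adenocarcinoma cells; signal is phosphorylated S6 detected by cytoblot immunostaining with HRP secondary.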 The following applies: A549 phospho-S6 cytoblot, 5 h, higher = more signal.
For assay [8], the target named is NADPH oxidase 2 (Homo sapiens) (UniProt P04839). The experiment in a line: NOX2-dependent H2O2 signal modulators, primary screen, NOX inhibitor project, cell-based, HEK293-NOX2, PMA-stimulated, Amplex Red fluorescence (AID 1159). Also: test concentration not given here. The following applies: 45 min, higher = more signal, called active from +8 up or from −8 down.
Chain of NADPH oxidase 2 (Homo sapiens) (P04839 whole entry, looked up): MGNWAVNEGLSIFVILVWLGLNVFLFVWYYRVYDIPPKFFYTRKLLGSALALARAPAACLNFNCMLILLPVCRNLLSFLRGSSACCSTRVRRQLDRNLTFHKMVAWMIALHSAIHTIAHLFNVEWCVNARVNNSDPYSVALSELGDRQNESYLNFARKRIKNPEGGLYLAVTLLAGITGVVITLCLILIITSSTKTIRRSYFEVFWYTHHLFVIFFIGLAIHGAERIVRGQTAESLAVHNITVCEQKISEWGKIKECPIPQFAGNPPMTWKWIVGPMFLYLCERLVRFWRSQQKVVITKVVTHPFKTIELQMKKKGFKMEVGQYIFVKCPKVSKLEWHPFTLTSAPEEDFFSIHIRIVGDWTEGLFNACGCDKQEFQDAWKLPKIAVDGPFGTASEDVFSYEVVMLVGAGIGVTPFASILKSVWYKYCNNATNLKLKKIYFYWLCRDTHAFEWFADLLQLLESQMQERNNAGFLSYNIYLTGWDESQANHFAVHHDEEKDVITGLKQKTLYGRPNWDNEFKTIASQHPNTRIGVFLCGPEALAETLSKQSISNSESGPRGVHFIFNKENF
Assay [9] addresses NADPH oxidase 4 (Homo sapiens) (UniProt Q9NPH5). The experiment in a line: NOX4-dependent H2O2 signal modulators, primary screen, NOX inhibitor project, cell-based, HEK293-NOX4, tetracycline-induced, Amplex Red fluorescence (AID 1160). The following applies: 45 min, higher = more signal, called active from +8 up or from −8 down.
Assay [10] has as its target NADPH oxidase 5 (Homo sapiens) (UniProt Q96PH1). Put plainly: NOX5-dependent H2O2 signal modulators, primary screen, NOX inhibitor project, cell-based, HEK293-NOX5, Amplex Red fluorescence (AID 1161). The settings on record: HEK293-NOX5, ionomycin, 45 min, higher = more signal.
A short description of assay [11]: A549 cell viability effects, profiling panel, calcein-AM fluorescence, 48 h, basal (AID 1162). Also: test concentration not given here. The following applies: higher = more signal.
The nature of assay [12]: adipocyte viability effects, profiling panel, cell-based, 3T3-L1 adipocytes, calcein-AM fluorescence, 48 h, basal (AID 1163). Also: test concentration not given here. The following applies: 3T3-L1 adipocytes viability, higher = more signal.
Assay [13] can be described thus: HepG2 cell viability effects, profiling panel, calcein-AM fluorescence, 48 h, basal (AID 1164). Also: test concentration not given here. The following applies: higher = more signal.
A short description of assay [14]: MM1S cell viability effects, profiling panel, calcein-AM fluorescence, 48 h, basal (AID 1165).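 Also: viability of MM1S multiple myeloma cells under basal unstimulated conditions; test concentration not given here.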 The following applies: higher = more signal.
Assay [15] in a line: basal RPMI8226 viability, no added stimulus, profiling panel, cell-based, calcein-AM fluorescence, 48 h, PK04 Diversity Set (AID 1166).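 Also: cells grown under basal conditions without added stimulus; test concentration not given here.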 The settings on record: RPMI8226 myeloma viability, higher = more signal.
Assay [16] in a line: basal HepG2 mitochondrial membrane potential changes, profiling panel, cell-based, JC-1 fluorescence, 24 h, 100 nL compound (AID 1167). Also: test concentration not given here. The settings on record: higher = more signal.
Assay [17] in a line: basal 3T3-L1 adipocyte mitochondrial potential changes, profiling panel, cell-based, JC-1 fluorescence, 3T3-L1 adipocytes, 24 h, 100 nL compound (AID 1168). Also: test concentration not given here. The following applies: JC-1 mitochondrial fluorescence, higher = more signal, called active from +8 up or from −8 down.
Assay [18] can be described thus: basal RPMI8226 mitochondrial membrane potential changes, profiling panel, cell-based, JC-1 fluorescence, 24 h, 100 nL compound (AID 1169). Also: test concentration not given here. The following applies: RPMI8226 myeloma, JC-1 mitochondrial potential fluorescence, higher = more signal.
The nature of assay [19]: basal MM1S mitochondrial membrane potential changes, profiling panel, cell-based, JC-1 fluorescence, 24 h, 100 nL compound (AID 1170). Also: test concentration not given here. The settings on record: higher = more signal.
The nature of assay [20]: A549 lung cancer cell viability effects, profiling panel, resazurin fluorescence, 24 h, PK04 Diversity Set (AID 1171). Also: test concentration not given here. The following applies: higher = more signal, called active from +8 up or from −8 down. In general terms: Alamar Blue is a resazurin reagent that responds to reducing activity.

Active and inactive are the calls of the source.

Chain of NADPH oxidase 5 (Homo sapiens) (Q96PH1 whole entry, looked up): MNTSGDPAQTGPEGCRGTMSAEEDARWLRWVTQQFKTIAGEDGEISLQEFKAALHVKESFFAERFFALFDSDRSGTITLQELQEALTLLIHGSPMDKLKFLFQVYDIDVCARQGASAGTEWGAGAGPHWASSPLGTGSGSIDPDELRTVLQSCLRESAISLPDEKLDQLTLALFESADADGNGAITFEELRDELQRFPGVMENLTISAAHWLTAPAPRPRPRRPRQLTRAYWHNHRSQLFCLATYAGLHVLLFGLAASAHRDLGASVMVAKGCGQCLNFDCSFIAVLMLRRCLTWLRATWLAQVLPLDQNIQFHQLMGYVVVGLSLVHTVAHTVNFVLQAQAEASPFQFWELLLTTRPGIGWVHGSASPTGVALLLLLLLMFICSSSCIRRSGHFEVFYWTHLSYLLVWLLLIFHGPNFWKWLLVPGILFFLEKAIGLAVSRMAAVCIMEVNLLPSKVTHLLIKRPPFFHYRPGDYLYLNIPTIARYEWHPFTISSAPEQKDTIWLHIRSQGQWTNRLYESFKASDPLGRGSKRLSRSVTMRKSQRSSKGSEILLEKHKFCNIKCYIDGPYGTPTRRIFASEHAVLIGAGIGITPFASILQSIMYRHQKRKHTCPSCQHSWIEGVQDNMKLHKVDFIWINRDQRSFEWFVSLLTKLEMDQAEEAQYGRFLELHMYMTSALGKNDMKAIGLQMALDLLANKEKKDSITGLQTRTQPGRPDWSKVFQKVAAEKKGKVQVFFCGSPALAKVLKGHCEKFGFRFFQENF
Chain of NADPH oxidase 4 (Homo sapiens) (Q9NPH5 whole entry, looked up): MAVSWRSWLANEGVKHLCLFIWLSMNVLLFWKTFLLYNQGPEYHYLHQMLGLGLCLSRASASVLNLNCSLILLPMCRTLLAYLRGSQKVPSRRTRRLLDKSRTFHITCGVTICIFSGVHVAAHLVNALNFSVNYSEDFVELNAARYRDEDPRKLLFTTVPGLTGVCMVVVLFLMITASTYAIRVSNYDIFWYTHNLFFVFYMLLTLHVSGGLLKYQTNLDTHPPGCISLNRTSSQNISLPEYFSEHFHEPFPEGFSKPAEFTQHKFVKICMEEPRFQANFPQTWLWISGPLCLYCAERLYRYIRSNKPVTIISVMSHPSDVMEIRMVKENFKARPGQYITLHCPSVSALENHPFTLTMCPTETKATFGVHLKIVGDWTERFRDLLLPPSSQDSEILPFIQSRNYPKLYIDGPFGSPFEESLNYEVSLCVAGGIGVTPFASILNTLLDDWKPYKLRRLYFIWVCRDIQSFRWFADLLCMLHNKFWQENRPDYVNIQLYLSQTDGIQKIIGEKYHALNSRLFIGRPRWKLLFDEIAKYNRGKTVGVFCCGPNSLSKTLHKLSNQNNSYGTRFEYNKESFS

`COCCCNC(=O)C1N=C(c2ccc(OCCCO)cc2)N(c2ccccc2)O1` (stereo not given): the z-score in [1] was 0.768 (inactive); in assay [3], 18.4 (active); in assay [4], 2.14 (inactive); in assay [5], 0.669 (inactive); in assay [6] it was 0.325 (inactive); in assay [7], 0.147. In addition, the z-score in [8] was -3.86 (inactive); in assay [9] it was -0.749 (inactive); in assay [10] it was -0.819; in [11], -0.201; in assay [12] it was 0.829; in assay [13], -0.393. In addition, the z-score was 0.399 in assay [14]; 0.336 in [15]; -0.205 in assay [16]; -0.183 (inactive) in [17]; -0.492 in assay [18]; -0.213 in assay [19]. Moreover, the z-score in assay [20] is 0.938 (inactive). Moreover, the composite z-score in assay [2] is -0.265.

Turning to `CC[C@@H]1C=C(C(=O)O)[C@H](c2ccco2)N1S(=O)(=O)c1ccc(C)cc1`, the z-score in assay [1] was -0.0046 (inactive); in [3] it was 1.96 (inactive); in assay [4], 1.37 (inactive); in assay [5] it was -0.0701 (inactive); in assay [6], 0.953 (inactive); in assay [7], 0.123. Besides, the z-score in [8] is 0.152 (inactive); in assay [9], -0.589 (inactive); in assay [10] it was -0.764; in assay [11] it was -0.364; in [12], -0.538; in [13], 0.186. The z-score in assay [14] was -0.019; in [15], -0.29; in assay [16], -0.0247; in assay [17] it was -1.25 (inactive); in assay [18], 0.604; in assay [19], -1.26. The z-score in [20] is -0.68 (inactive). The composite z-score in assay [2] was -0.148.

`COC(=O)[C@@]1(Cc2ccc(F)cc2)[C@H]2c3cc(C(=O)N4CCCC4)n(Cc4ccc(C)o4)c3C[C@H]2CN1C(=O)c1ccccc1`: the z-score in assay [1] is -1.63 (inactive); in [3] it was 4.25 (inactive); in [4], 0.713 (inactive); in assay [5], 1.57 (inactive); in assay [6], 0.886 (inactive); in assay [7], -0.118. In addition, the z-score in assay [8] is -0.0294 (inactive); in assay [9], -0.466 (inactive); in [10] it was -3.03; in assay [11] it was -0.981; in [12], 0.681; in [13], -0.498. In addition, the z-score was -2.99 in assay [14]; -3.74 in assay [15]; 2.32 in [16]; 0.096 (inactive) in assay [17]; -0.486 in assay [18]; -2.84 in assay [19]. Further, the z-score in [20] was -0.72 (inactive). In assay [2], the composite z-score was -0.0464.

With `COc1ccc(C(O)C2C=CC3C(=O)NC(=O)C3N2Nc2ccccn2)c2ccccc12` (stereo not given), the z-score was -1.07 (inactive) in assay [1]; 0.496 (inactive) in assay [3]; 0.437 (inactive) in assay [4]; -0.139 (inactive) in assay [5]; 0.977 (inactive) in assay [6]; -0.841 in [7]. For the same compound, the z-score is -0.387 (inactive) in [8]; -3.5 (inactive) in assay [9]; -2.08 in assay [10]; 0.606 in assay [11]; -1.17 in assay [12]; 0.384 in assay [13]. Also, the z-score in assay [14] is -0.178; in [15], 0.384; in assay [16] it was -1.11; in assay [17] it was 0.296 (inactive); in [18], -0.905; in assay [19] it was -0.143. Further, in assay [20], the z-score was -0.703 (inactive). The composite z-score in [2] is -0.0625.

Take `CC(CO)N1C(=O)[C@@H]2C3C(=O)OCCC/C=C\[C@H]3OC23C=CCN(c2ccc4ccccc4c2)C(=O)[C@@H]13` (stereo not given in full): the z-score in [1] is 0.453 (inactive); in assay [3], 1.07 (inactive); in assay [4], 0.0843 (inactive); in assay [5], 1.87 (inactive); in [6], 0.011 (inactive); in [7], -0.13. Also, the z-score is 1.03 (inactive) in assay [8]; -0.0122 (inactive) in assay [9]; 1.97 in assay [10]; 0.149 in [11]; -0.0935 in [12]; 1.14 in assay [13]. Also, the z-score in [14] is 1.74; in assay [15], 0.931; in assay [16], 0.811; in assay [17] it was -0.373 (inactive); in assay [18], -0.713; in assay [19], -0.832. In [20], the z-score was 0.315 (inactive). Moreover, in assay [2], the composite z-score is -0.147.

Take `CN1C(=O)C2C=CC(C(O)c3cccs3)N(Nc3ccccc3)C2C1=O` (stereo not given): the z-score in assay [1] was -1.6 (inactive); in assay [3], -0.203 (inactive); in assay [4], 0.65 (inactive); in assay [5], -0.109 (inactive); in assay [6], 0.731 (inactive); in assay [7], -1.19. Also, the z-score in assay [8] was -2 (inactive); in assay [9], -4.89 (inactive); in assay [10] it was -3.11; in assay [11] it was -0.439; in assay [12] it was -0.612; in assay [13], -0.436. The z-score in assay [14] is -1.64; in assay [15] it was -0.535; in assay [16], -0.693; in assay [17] it was -0.841 (inactive); in assay [18], -0.0836; in assay [19] it was -0.528. Also, the z-score in assay [20] is -0.654 (inactive). This compound also came in with a composite z-score in assay [2] of 0.206.

`O=C1OCC=C[C@H]2OC34C=CCN(c5ccc6ccccc6c5)C(=O)[C@H]3N(CCCCCCO)C(=O)[C@@H]4[C@@H]12` (stereo not given in full): the z-score in assay [1] is -0.0903 (inactive); in [3] it was 3.18 (inactive); in assay [4], 0.0422 (inactive); in [5], 0.966 (inactive); in assay [6] it was 0.525 (inactive); in assay [7], -0.482. The z-score was 1.36 (inactive) in [8]; 0.0322 (inactive) in assay [9]; 2.12 in assay [10]; 0.429 in assay [11]; -0.358 in [12]; 0.878 in assay [13]. For the same compound, the z-score in assay [14] was 1.38; in [15], -0.0053; in assay [16] it was 0.631; in assay [17], 0.613 (inactive); in assay [18] it was -0.979; in [19], 0.469. Besides, in assay [20], the z-score was 0.61 (inactive). The compound also showed a composite z-score in assay [2] of 0.0839.

Turning to `CC(=O)NCCCC[C@@H]1NC(=O)[C@@H]2C[C@H](C(=O)NCCCCCCNC(=O)CS)[C@H](c3cccc(OCCO)c3)N2C1=O`, the z-score in assay [1] is -0.493 (inactive); in assay [3], 3.47 (inactive); in assay [4], 0.642 (inactive); in assay [5], 0.0299 (inactive); in [6], 0.351 (inactive); in [7], 0.468. Besides, the z-score was 1.55 (inactive) in [8]; 0.157 (inactive) in [9]; 0.303 in assay [10]; 0.0596 in assay [11]; -0.834 in assay [12]; 0.282 in assay [13]. The z-score in [14] was 0.211; in assay [15], 0.132; in assay [16], -0.387; in assay [17] it was 0.0104 (inactive); in [18] it was -0.811; in [19], -0.333. For the same compound, the z-score in assay [20] is -0.435 (inactive). Also, the composite z-score in [2] was -0.0334.

In the case of `CN1C(=O)C2C=CC(C(O)c3ccc(-c4ccccc4)s3)N(N(c3ccccc3)c3ccccc3)C2C1=O` (stereo not given), the z-score in assay [1] is -0.562 (inactive); in assay [3] it was 3.38 (inactive); in assay [4], 2.19 (inactive); in [5], 0.977 (inactive); in [6] it was 1.32 (inactive); in assay [7] it was -1.12. The z-score in [8] was 1.1 (inactive); in [9], 0.963 (inactive); in assay [10], -1.15; in assay [11], 0.281; in assay [12], -0.905; in assay [13] it was 0.391. Further, the z-score in assay [14] was -0.616; in assay [15] it was 0.275; in assay [16], 0.748; in assay [17], -1.98 (inactive); in assay [18] it was -1.05; in assay [19], -0.434. Moreover, the z-score in assay [20] was -0.434 (inactive). In assay [2], the composite z-score was 0.2.

Values taken from PubChem BioAssay.
